From PubChem BioAssay AID1347416 (National Center for Advancing Translational Sciences (NCATS), 2020)
The whole screen tested about 4,100 compounds, of which about 1,600 (39%) were called active. Not shown: some 25% with an inconclusive outcome. Calls come from the whole dose curve; as a rule, active = well fitted inhibition curve with a large enough effect; inconclusive = small, poorly fitted or top-dose-only effect; inactive = no such curve, though single readings can be large or run the other way. Some of the results follow. Where a call stands in place of a potency, no number is given.

Test: qHTS Validation assay for Inhibitors of Plasmodium falciparum Dd2 growth in vitro; note: nearly all actives have a fitted effect of over 70% in size
Settings: P. falciparum Dd2 in RBCs, SYBR Green growth, 72 h; series mostly up to 28.7 µM
How it was run: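 P. falciparum Dd2-infected red blood cells (2.5% hematocrit, 0.3% parasitemia) grown 72 h at 37 °C under 5% O2 with compounds in a titration, 29 uM to 0.5 nM final. Growth read as SYBR Green-1 fluorescence after ~16 h lysis; artesunate 300 nM as positive control.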
Potency is the fitted concentration of half-maximal effect.

| SMILES | Potency |
| --- | --- |
| CC(C)NC(=O)N1CCN(S(=O)(=O)c2ccccc2)[C@@H](C(=O)N[C@H](Cc2c[nH]c3ccccc23)C(N)=O)C1 | inactive |
| CCC(C)NC(=O)c1ccccc1NC(=O)C1COc2ccccc2O1 (centres undefined) | 10.6 µM (active) |
| CCOC(=O)c1c(C)oc2nc(C)nc(Nc3ccc(C)c(Cl)c3)c12 | inactive |
| CCCCNc1cc(C)nc(NCc2ccccc2)n1 | 9.44 µM (active) |
| COc1ccc(C(C(=O)Nc2ccc(C(C)C)cc2)N(Cc2ccco2)C(=O)CC2NC(=O)NC2=O)cc1 (centres undefined) | 6.68 µM (active) |
| CN(CC1(C)CCOCC1)C(=O)c1ccco1 | inactive |
| CC(=O)Nc1ccc(CN2CCc3nc(C(C)C)nc(-c4ccc(Cl)cc4)c3CC2)cc1 | 2.66 µM (active) |
| Cc1ccc(-n2ncc3c(NCc4ccco4)ncnc32)cc1C | 15 µM (active) |
| COc1ccc(CCN2CCC(Nc3nc4ccccc4n3Cc3ccc(F)cc3)CC2)cc1 | 2.37 µM (active) |
| CCOc1ccc(C(=O)Nc2cccc(-c3nnc4n3CCCC4)c2)cc1 | inactive |
| CCOc1ccc(C(=O)Nc2cccc(NC(=O)c3ccc(C(C)(C)C)cc3)c2)cc1Br | inactive |
| COc1cncc(Nc2cnc3ccc(-c4ccc(F)cc4)nn23)c1 | 3.06 µM (active) |
| Cc1cc(C)cc(N(CC(=O)NCc2ccc3c(c2)OCO3)C(=O)CCC(=O)Nc2ccccn2)c1 | 4.22 µM (active) |
| Cc1ccc(CNC(=O)c2ccc(N3CCC4(CC3)CC(c3cccc(Br)c3)=NO4)c(NC(=O)c3ccco3)c2)cc1 | 8.41 µM (active) |
| COc1ccc(C(=O)N2CCC3(CC2)CC(O)CCO3)c(OC)c1 (centres undefined) | inactive |
| Cc1ccccc1NC(=O)c1c(C)oc2ccc(O)c(CN(C)Cc3ccccc3)c12 | 2.37 µM (active) |
| CCOC(=O)c1[nH]c(C)c(CCC(=O)N2CCN(c3cc(Cl)ccc3C)CC2)c1C | 1.19 µM (active) |
| Cn1c(=S)c2[nH]c(SCCN3CCCC3)nc2n(C)c1=O | inactive |
| CC(C)c1ccc(CC(=O)N2CCCc3ncc(C(=O)Nc4cccnc4)cc32)cc1 | 0.863 µM (active) |
| Cc1ccccc1C(=O)Nc1cccc(-c2nc3cccnc3s2)c1 | inactive |

| SMILES | Potency |
| --- | --- |
| CCCOC(=O)c1ccc(-c2c(C)noc2-c2ccc(OC)cc2O)o1 | 1.88 µM (active) |
| COc1ccccc1CNC[C@@H]1C=C(C)[C@H](Cc2nc3c(C)cccc3[nH]2)C[C@H]1C(C)C | 9.68 µM (active) |
| COc1ccc(S(=O)(=O)N2CCc3cc(OC)c(OC)cc3C2)cc1 | inactive |
| CCOc1ccc(CN2C(=O)c3ccccc3Sc3ccc(C(=O)N4CCN(C)CC4)cc32)cc1 | 0.299 µM (active) |
| Cc1ccc(/C=N/NC(=O)c2cc3ccccc3cc2O)o1 | 5.31 µM (active) |
| CC(C)CNC(=O)c1ccc2c(c1)NC(C)(CNc1ccccc1)CO2 (centres undefined) | inactive |
| OCc1ccc(CN2CCCC(CCc3c(F)cccc3F)C2)o1 (centres undefined) | 4.22 µM (active) |
| N#CC1CCN(C(=O)c2nc(-c3cccc(C(F)(F)F)c3)c3cnccn23)CC1 | 16.8 µM (active) |
| COc1ccc(NC(=O)c2ccc3c(c2)N(C)C2CCCCN2C3=O)cc1 (centres undefined) | inactive |
| COc1ccc(N2Cc3c(ncnc3N3CCN(Cc4ccccc4)CC3)N(C)CC2=O)cc1 | inactive |
| COc1cccc(CC(=O)NCCn2ccn3nc(-c4ccc(C)cc4C)cc3c2=O)c1 | inactive |
| CC(=O)N1CCc2cc(Br)cc(S(=O)(=O)N3CCCCCC3)c21 | 5.31 µM (active) |
| Cc1ccc(-c2cn3cccnc3n2)cc1NC(=O)Cc1ccccc1 | inactive |
| C/C(Cl)=C/Cc1c(C)[nH]c2c(ccc3ccccc32)c1=O | 0.842 µM (active) |
| O=C1[C@H]2CN(Cc3cc(F)ccc3F)C[C@H]2C(=O)N1Cc1ccc2c(c1)OCO2 | inactive |
| C#CCN(C)Cc1nc(C2(O)CCN(C(C)=O)CC2)cs1 | inactive |
| COC(=O)c1c(NC(=O)/C(C#N)=C/c2ccccc2)sc2c1C(C(=O)OC)CC2 (centres undefined) | inactive |
| COc1ccc(NC(=O)CCn2ccn3nc4c(c3c2=O)CCCC4)cc1OC | inactive |
| CC(C)c1nc2c(c(-c3ccc(O)cc3)n1)CCN(Cc1ccc(C(F)(F)F)cc1)CC2 | 5.31 µM (active) |
| O=[S+]1([O-])NCC2(CCCN(Cc3ccc(OC(F)(F)F)cc3)C2)Nc2ccccc21 (centres undefined) | inactive |

| SMILES | Potency |
| --- | --- |
| Cc1noc(C)c1CSc1nc2sc3c(c2c(=O)n1C)CCCC3 | 8.41 µM (active) |
| COc1ccc(C)cc1NC(=O)N1c2ccccc2CC1c1nc(C2CC2)no1 (centres undefined) | inactive |
| CC(=O)Nc1cccc(-c2cc(C(=O)NCc3c(C)cc(C)[nH]c3=O)c3c(c2)N(C(C)C)CCO3)c1 | 9.44 µM (active) |
| COc1ccc(C)cc1-n1c(-c2ccc(Cl)cc2)cc2c1CC(C)(C)CC2=O | 2.99 µM (active) |
| COc1ccc2c(c1)CCN=C2C[C@H]1CN(C(=O)NC(C)C)CC[C@H]1CC(=O)O | inactive |
| COCCc1nn2c(=O)cc(COC(=O)C(c3ccccc3)c3ccccc3)nc2s1 | 2.66 µM (active) |
| CCC(=O)N(C1CCOCC1)C1CCN(Cc2cc(F)ccc2F)CC1 | inactive |
| CCOCCc1nnc(NC(=O)C(=O)c2cc(C)n(-c3ccc(C)c(C)c3)c2C)s1 | inactive |
| Cc1cccn2c(=O)c3cc(C(=O)NCCc4ccc(S(N)(=O)=O)cc4)n(C)c3nc12 | inactive |
| COc1cc2c(cc1OC)CN(C(=O)c1cccs1)CC2 | inactive |
| Cc1cccn2c(=O)c3cc(C(=O)NC(C)c4ccccc4)c(=N)n(CCOCCO)c3nc12 (centres undefined) | 10.6 µM (active) |
| CCc1cccc2c(C(CC(=O)N3CCC(C)CC3)c3cccc(C)c3)c[nH]c12 (centres undefined) | 4.73 µM (active) |
| Cc1cc(-c2ccc(S(=O)(=O)Nc3cc(Cl)ccc3C)s2)on1 | inactive |
| O=C1N(c2ccccc2C(F)(F)F)O[C@@]1(c1ccccc1)C1CCCC1 | 2.99 µM (active) |
| CC1CC(C)CN(C(=O)CNC(=O)c2sc3ccccc3c2Cl)C1 (centres undefined) | inactive |
| CC(=O)N1CCc2c(sc3c2c(=O)n(Cc2ccccc2)c(=O)n3CC(=O)NCC2CCCO2)C1 (centres undefined) | inactive |
| CCn1cc(C(=O)N2CCN(c3cc(Cl)ccc3C)CC2)c(=O)c2cc(S(=O)(=O)N3CCCCC3)ccc21 | inactive |
| Cc1ccc(C(=O)N2CCCC(n3cc(-c4nc(-c5ccccc5)no4)nn3)C2)cc1 (centres undefined) | inactive |
| Cc1ccc(C(=O)N2[C@@H]3CC[C@H]2CC(NC(=O)c2ccncc2)C3)cc1F (some centres undefined) | inactive |
